The nature of experiment [1]: Nuclear factor erythroid 2-related factor 2/antioxidant responsive element (Nrf2/ARE) small molecule agonists: qHTS cell viability counter screen in human keratinocytes (AID 1919968; active = well fitted curve in the direction sought with a large enough effect in the repeat runs; an effect the other way counts as inactive or inconclusive; also: nearly all actives have a fitted effect of over 55% in size; also: potency is read from the fitted curve at half-maximal effect). In outline:
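CellTiter-Fluor fluorescence, read 1 h after reagent, gave viability in the same wells as the ARE-luciferase assay. KeratinoSens cells (1,500/well) had 23 h compound exposure at 37 C/5% CO2 following 5 h plating.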

A short description of experiment [2]: Nuclear factor erythroid 2-related factor 2/antioxidant responsive element (Nrf2/ARE) small molecule agonists: luciferase reporter gene qHTS assay in human keratinocytes (AID 1919969). Also: nearly all actives have a fitted effect of over 35% in size. Also: potency is read from the fitted curve at half-maximal effect. Background: Reporter assays use an easily measured gene product as a stand-in for the process of interest.
Experiment [3] is described as follows: G protein-coupled receptor (GPCR) small molecule agonists, calcium flux assay: HEK293 wild type cell line counter screen (AID 1920065). In outline:
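Calcium flux counter screen: compound added in agonist mode at 15 concentrations in triplicate to dye-loaded parental HEK293 cells. Fluorescence (480/540) read kinetically for 3 min; ATP served as positive control.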
For orientation: Calcium flux is commonly read through the fluorescence of an indicator in the cells.

Experiment [4] is described as follows: p53 small molecule agonists, cell-based qHTS assay with human liver microsomes (AID 1963577).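 Also: p53 response element beta-lactamase reporter cells with liver microsomes plus NADPH.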 In outline: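 Reporter activation was measured by LiveBLAzer fluorescence intensity in p53RE-bla cells, which had been exposed to compounds for 16 h at 37 C alongside 0.5 mg/mL human liver microsomes and 0.5 mg/mL NADPH (final concentrations).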
For orientation: In qHTS, concentration-response curves come from the screen itself.

Experiment [5] in a line: p53 small molecule agonists, cell-based qHTS assay with rat liver microsomes (AID 1963578). In outline: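 Compound in DMSO added to p53RE-bla cells 5 h post-plating; rat microsomes/NADPH 0.5 mg/mL final; 16 h, 37 C; LiveBLAzer 2 h RT.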
A short description of experiment [6]: p53 small molecule agonists, cell-based qHTS assay with human liver microsomes: qHTS cell viability counter screen (AID 1963579). Also: nearly all actives have a fitted effect of over 45% in size. Also: potency is read from the fitted curve at half-maximal effect. An outline of the steps:
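HLM-supplemented (0.5 mg/mL final) and NADPH-supplemented (0.5 mg/mL final) p53RE-bla cultures, 4,000 cells per well, were dosed with compounds in DMSO for 16 h at 37 C; luminescent ATP detection (CellTiter-Glo, 30 min, room temperature) quantified surviving cells.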

The nature of experiment [7]: p53 small molecule agonists, cell-based qHTS assay with rat liver microsomes: qHTS cell viability counter screen (AID 1963580). Also: nearly all actives have a fitted effect of over 45% in size. Also: potency is read from the fitted curve at half-maximal effect. In outline:
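Cytotoxicity counter screen: intracellular ATP measured by CellTiter-Glo luminescence in the same wells as the beta-lactamase reporter read, on HCT-116 p53RE-bla cells exposed 16 h at 37 C to compounds with rat liver microsomes and NADPH, each 0.5 mg/mL final.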

The nature of experiment [8]: p53 small molecule agonists, cell-based qHTS assay: qHTS cell viability counter screen (AID 1963581). Also: nearly all actives have a fitted effect of over 45% in size. Also: potency is read from the fitted curve at half-maximal effect. An outline of the steps:
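Counter screen read by CellTiter-Glo luminescence (ATP content, 30 min at room temperature), run in the same wells as the beta-lactamase reporter read. HCT-116 p53RE-bla cells saw compounds for 16 h at 37 C.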

Experiment [9] can be described thus: p53 small molecule agonists, cell-based qHTS assay (AID 1963582; active = well fitted activation curve with a large enough effect in the signal ratio in the repeat runs, not every such curve was filed as active; the % refers to the signal ratio). In outline: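 Read-out is beta-lactamase FRET fluorescence after 2 h at room temperature with LiveBLAzer B/G substrate. p53 response element-bla cells were treated 16 h at 37 C with compounds in DMSO, added 5 h after seeding.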
For experiment [10], the target named is 5-hydroxytryptamine receptor 2A (Homo sapiens) (UniProt P28223). Put plainly: 5-hydroxytryptamine receptor 2A (HTR2A) small molecule antagonists, cell-based qHTS assay (AID 1963586). Also: nearly all actives have a fitted effect of over 45% in size. Also: potency is read from the fitted curve at half-maximal effect. An outline of the steps:
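CHO cells stably expressing human HTR2A were plated for 18 h at 37 C, then loaded with calcium dye for 1 h. Compounds were preincubated 5 min at room temperature before DOI (4 nM solution) was added. Kinetic fluorescence was read for 3 min.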

The target is the same in experiment [11]. Briefly: 5-hydroxytryptamine receptor 2A (HTR2A) small molecule agonists, cell-based qHTS assay (AID 1963587). Also: nearly all actives have a fitted effect of over 30% in size. Also: potency is read from the fitted curve at half-maximal effect. In outline: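 CHO cells stably expressing human HTR2A, plated 18 h, loaded with calcium dye 1 h at 37 C. Agonist mode: compounds added and intracellular calcium fluorescence recorded kinetically for 2 min at 1 sec intervals.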
The target of experiment [12] is Muscarinic acetylcholine receptor M1 (Homo sapiens) (UniProt P11229). Briefly: Cholinergic receptor muscarinic 1 (CHRM1) small molecule antagonists, cell-based qHTS assay (AID 1963588). Also: nearly all actives have a fitted effect of over 40% in size. An outline of the steps: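 Compounds were tested at 15 concentrations in three independent runs. Dye-loaded CHRM1-CHO cells were exposed 5 min at room temperature before stimulation by acetylcholine added at 50nM. Intracellular calcium was read kinetically on FDSS for 3 min.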

For experiment [13] the target is unchanged. Briefly: Cholinergic receptor muscarinic 1 (CHRM1) small molecule agonists, cell-based qHTS assay (AID 1963589). Also: nearly all actives have a fitted effect of over 35% in size. In outline:
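Agonist-mode calcium-flux screen: compounds at 15 concentrations, three independent runs, were pin-transferred onto dye-loaded human CHRM1-CHO cells. Fluorescence was then recorded kinetically every second over minutes.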

Experiment [14] is described as follows: cAMP Responsive Elements (CRE) small molecule agonists, cell-based qHTS assay (AID 1963590). In outline: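 Agonist mode: compound added to CRE-bla HEK 293T cells (2,000/well, 18 h after plating) for 3 h at 37 C/5% CO2. Reporter activity detected via FRET beta-lactamase substrate, 2 h room-temperature loading.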
In experiment [15] the target is Beta-2 adrenergic receptor (Homo sapiens) (UniProt P07550). Put plainly: Adrenergic beta2 receptor (ADRB2) small molecule antagonists, cell-based qHTS assay (AID 1963592). Also: series mostly up to about 92 µM; nearly all actives have a fitted effect of over 50% in size. In outline: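 Assay format: CHO-ADRB2 cells, 18-20hr seeding at 37C/5% CO2, then compound plus 1nM isoproterenol agonist mix for 0.5hr RT. Homogeneous time-resolved fluorescence cAMP detection after 1hr, expressed as 665/615 nm ratio.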

Experiment [16] shares this target. Put plainly: Adrenergic beta2 receptor (ADRB2) small molecule agonists, cell-based qHTS assay (AID 1963593).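 Also: CHO cells stably overexpressing human ADRB2.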 An outline of the steps:
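CHO cells stably over-expressing ADRB2 were plated overnight at 37C, then dosed with compounds plus a stimulation mix containing 100uM IBMX and 25uM Ro-20-1724 for 0.5hr at room temperature. cAMP was measured by HTRF competition, 1hr.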

In experiment [17] the target is D(2) dopamine receptor (Homo sapiens) (UniProt P14416). Briefly: Dopamine D2 receptor (DRD2) small molecule antagonists, cell-based qHTS assay (AID 1963595; active = well fitted inhibition curve with a large enough effect in the signal ratio in the repeat runs, with a control signal flat; the % refers to the signal ratio; also: potency is read from the fitted curve at half-maximal effect). An outline of the steps: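 Antagonist mode in DRD2-HEK293 cells: after compound addition with 0.1 mM Ro20-1724, cells received quinpirole (12 nM) and NKH477 (200 nM) for 30 min at room temperature; HTRF cAMP read after 1 h detection.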

For experiment [18] the target is unchanged. Put plainly: Dopamine D2 receptor (DRD2) small molecule agonists, cell-based qHTS assay (AID 1963594). Also: nearly all actives have a fitted effect of over 35% in size. In outline:
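HEK293 cells stably expressing human DRD2, pre-treated with PDE inhibitor Ro20-1724 (0.1 mM final) and compound 10 min at room temperature, then stimulated with NKH477 (200nM […]) for 30 min. cAMP read by HTRF (665/620 nm).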

A short description of experiment [19]: cAMP Responsive Elements (CRE) small molecule antagonists, cell-based qHTS assay (AID 1963591; active = well fitted inhibition curve with a large enough effect in the signal ratio in the repeat runs, not every such curve was filed as active; the % refers to the signal ratio). An outline of the steps: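 Antagonist mode: compounds are added alongside the adenylyl cyclase activator NKH477 (0.25 uM final) to CRE-bla HEK293T cells for 3 h. LiveBLAzer FRET substrate, 2 h at room temperature, reports bla expression.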
The target in experiment [20] is KiSS-1 receptor (Homo sapiens) (UniProt Q969F8). Put plainly: Human kisspeptin (KISS1R) small molecule agonists, calcium flux assay in KISS1R-HEK293 cells (AID 1920064; active = well fitted curve in the direction sought with a large enough effect in the repeat runs; an effect the other way counts as inactive or inconclusive). An outline of the steps:
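Agonist mode: intracellular calcium rise tracked at 1 s intervals over 3 min (480/540 nm) immediately after compound addition to dye-loaded KISS1R-HEK293 stable cells. Each compound tested at 15 concentrations in triplicate.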

Unmarked numbers belong to inactive results. Results filed as inconclusive are left out. Calls of active or inactive are those of the source. Unless noted, calls follow the shape of the full dose curve.

The values that follow come from PubChem BioAssay (Tox21).

Sequence of D(2) dopamine receptor (Homo sapiens) (P14416 whole entry, looked up): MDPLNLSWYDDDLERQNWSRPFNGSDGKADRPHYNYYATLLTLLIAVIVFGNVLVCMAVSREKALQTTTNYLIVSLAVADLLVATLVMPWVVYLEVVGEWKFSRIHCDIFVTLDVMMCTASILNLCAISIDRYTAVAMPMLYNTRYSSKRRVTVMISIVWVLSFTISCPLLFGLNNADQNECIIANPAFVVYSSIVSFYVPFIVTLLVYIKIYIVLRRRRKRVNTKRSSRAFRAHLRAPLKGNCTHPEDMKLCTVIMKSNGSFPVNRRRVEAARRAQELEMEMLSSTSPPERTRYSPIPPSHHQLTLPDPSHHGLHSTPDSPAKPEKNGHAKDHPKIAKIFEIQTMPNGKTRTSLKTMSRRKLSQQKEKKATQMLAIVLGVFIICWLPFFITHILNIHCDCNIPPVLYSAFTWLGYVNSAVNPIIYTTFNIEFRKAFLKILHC
Sequence of Muscarinic acetylcholine receptor M1 (Homo sapiens) (P11229 whole entry, looked up): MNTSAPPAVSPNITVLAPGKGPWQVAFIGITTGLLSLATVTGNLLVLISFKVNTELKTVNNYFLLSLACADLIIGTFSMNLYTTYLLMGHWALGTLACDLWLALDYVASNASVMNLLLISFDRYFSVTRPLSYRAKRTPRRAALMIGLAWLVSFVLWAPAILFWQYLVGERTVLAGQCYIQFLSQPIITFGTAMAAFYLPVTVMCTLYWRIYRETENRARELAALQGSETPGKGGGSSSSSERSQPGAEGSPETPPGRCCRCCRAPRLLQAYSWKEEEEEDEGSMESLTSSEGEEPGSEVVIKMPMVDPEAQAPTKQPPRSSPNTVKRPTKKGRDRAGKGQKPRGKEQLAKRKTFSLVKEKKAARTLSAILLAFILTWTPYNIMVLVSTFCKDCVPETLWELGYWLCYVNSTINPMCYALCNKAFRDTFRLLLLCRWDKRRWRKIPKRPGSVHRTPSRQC
Sequence of 5-hydroxytryptamine receptor 2A (Homo sapiens) (P28223 whole entry, looked up): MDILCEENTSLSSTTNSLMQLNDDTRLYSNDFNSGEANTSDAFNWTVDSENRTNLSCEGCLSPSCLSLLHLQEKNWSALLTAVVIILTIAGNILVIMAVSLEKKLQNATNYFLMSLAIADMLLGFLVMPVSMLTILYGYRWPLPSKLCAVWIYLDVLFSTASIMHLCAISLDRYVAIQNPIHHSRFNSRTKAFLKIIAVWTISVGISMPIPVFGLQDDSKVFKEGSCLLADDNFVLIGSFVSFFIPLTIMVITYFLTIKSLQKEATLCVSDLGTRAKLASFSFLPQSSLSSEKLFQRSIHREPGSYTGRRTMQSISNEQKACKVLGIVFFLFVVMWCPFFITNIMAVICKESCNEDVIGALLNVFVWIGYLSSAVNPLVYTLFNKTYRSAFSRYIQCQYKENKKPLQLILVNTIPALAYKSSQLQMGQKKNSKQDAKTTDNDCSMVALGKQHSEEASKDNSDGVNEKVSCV
Sequence of Beta-2 adrenergic receptor (Homo sapiens) (P07550 whole entry, looked up): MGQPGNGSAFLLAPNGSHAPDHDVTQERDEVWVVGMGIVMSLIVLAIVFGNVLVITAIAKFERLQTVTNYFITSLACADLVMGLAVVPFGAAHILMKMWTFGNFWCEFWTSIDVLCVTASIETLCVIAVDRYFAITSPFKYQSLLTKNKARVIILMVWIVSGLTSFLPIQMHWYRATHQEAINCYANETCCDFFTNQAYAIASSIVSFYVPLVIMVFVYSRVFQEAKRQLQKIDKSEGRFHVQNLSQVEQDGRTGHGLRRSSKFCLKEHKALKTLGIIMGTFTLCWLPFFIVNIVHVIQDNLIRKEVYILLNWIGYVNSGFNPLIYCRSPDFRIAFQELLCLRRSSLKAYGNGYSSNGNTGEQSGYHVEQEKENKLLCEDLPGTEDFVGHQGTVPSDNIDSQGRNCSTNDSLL
Sequence of KiSS-1 receptor (Homo sapiens) (Q969F8 whole entry, looked up): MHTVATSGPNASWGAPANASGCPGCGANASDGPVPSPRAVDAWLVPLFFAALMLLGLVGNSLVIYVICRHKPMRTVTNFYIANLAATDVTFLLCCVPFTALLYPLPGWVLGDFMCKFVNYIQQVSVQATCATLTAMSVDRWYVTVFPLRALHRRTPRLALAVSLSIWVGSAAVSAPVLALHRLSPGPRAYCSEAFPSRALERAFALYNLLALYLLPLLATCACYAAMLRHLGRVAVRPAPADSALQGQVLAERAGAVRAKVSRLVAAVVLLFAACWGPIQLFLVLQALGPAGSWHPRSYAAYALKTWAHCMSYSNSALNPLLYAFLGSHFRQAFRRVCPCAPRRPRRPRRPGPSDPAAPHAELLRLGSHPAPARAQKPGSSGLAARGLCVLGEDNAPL

For the compound `CN/C(=N\[N+](=O)[O-])NCc1cnc(Cl)s1`, the Potency entry in [1], in experiment [2], in experiment [3], in experiment [4], in experiment [5] and in experiment [6] was “inactive” throughout. Further, the Potency entry in [7], in experiment [8], in [9], in experiment [10], in [11] and in [12] was “inactive” each time. Also, the Potency entry in [13], in [14], in experiment [15], in experiment [16] and in [17] was “inactive” each time.

In the case of `Cc1c([N+](=O)[O-])c(C)c([N+](=O)[O-])c(C(C)(C)C)c1[N+](=O)[O-]`, the Potency result in experiment [1], in experiment [2], in experiment [3], in experiment [4], in [5] and in experiment [6] was “inactive” throughout. Besides, the Potency result in experiment [7], in experiment [8], in experiment [10], in [11], in experiment [12] and in experiment [13] was “inactive” throughout. The Potency entry in experiment [15], in experiment [16], in experiment [18] and in experiment [17] was “inactive” in each case.

Take `CC(C)(C#N)C(C)(C)C#N`: the Potency result in [1], in experiment [2], in experiment [3], in [4], in [5] and in experiment [6] was “inactive” each time. Further, the Potency result in [7], in experiment [8], in experiment [10], in [11], in [12] and in [14] was “inactive” throughout. The Potency entry in [19], in experiment [15], in experiment [18] and in [17] was “inactive” throughout.

For `CC(Cc1ccccc1)NCCCCl` (stereo not given), the Potency entry in experiment [1], in experiment [2], in experiment [3], in [4], in [5] and in experiment [6] was “inactive” in each case. For the same compound, the Potency entry in experiment [9], in [11], in experiment [12], in experiment [13], in experiment [14] and in experiment [19] was “inactive” throughout. The Potency result in experiment [15], in [16], in experiment [18] and in [17] was “inactive” throughout.

In the case of `COc1cc(Cl)c(OC)cc1Cl`, the Potency entry in [1], in experiment [2], in [3], in experiment [4], in experiment [6] and in experiment [7] was “inactive” in each case. Also, the Potency entry in experiment [8], in experiment [10], in [11], in experiment [13], in experiment [15] and in experiment [16] was “inactive” throughout. Besides, in [17], the Potency result is “inactive”.

As for `CCOC(=O)c1ncn2c1CN(C)C(=O)c1c(I)cccc1-2`, the Potency result in experiment [1], in experiment [2], in experiment [3], in experiment [6], in [7] and in [8] was “inactive” throughout. For the same compound, the Potency entry in experiment [9], in experiment [10], in experiment [11], in experiment [12], in [14] and in experiment [15] was “inactive” throughout. For the same compound, the Potency result in [16], in experiment [18] and in experiment [17] was “inactive” in each case.

With `[Hg+2].[I-].[I-]`, the Potency in experiment [1] is 4.33 µM (active); in [2] it was 1.22 µM (active); in experiment [6], 4.58 µM (active); in experiment [7], 12.9 µM (active); in experiment [8] it was 18.2 µM (active); in [11], 49 µM (active). Moreover, the Potency in experiment [17] is 27.3 µM (active). The Potency entry in experiment [3], in [4], in experiment [5], in experiment [10] and in experiment [12] was “inactive” throughout.

Turning to `O=C1c2ccccc2C(=O)C1C(=O)C(c1ccccc1)c1ccc(Cl)cc1` (stereo not given), the Potency was 15.4 µM (active) in experiment [1], 4.21 µM (active) in [10] and 49 µM (active) in experiment [11]. Further, the Potency entry in [2], in experiment [3], in experiment [4], in experiment [5], in experiment [7] and in experiment [9] was “inactive” throughout. In addition, the Potency result in [19], in experiment [15], in [18] and in experiment [17] was “inactive” in each case.

As for `O=C(Cc1ccccc1)OCc1ccccc1`, the Potency entry in experiment [1], in experiment [2], in experiment [20], in experiment [6], in [11] and in [12] was “inactive” each time. Also, the Potency entry in [13], in experiment [14], in experiment [19], in [15], in experiment [18] and in [17] was “inactive” in each case.
